Experimental data published in PubChem BioAssay (NCI).
About 79,000 compounds went through this panel and 15% of them were active in at least one assay; those are over-represented in the sample as a whole. Unmarked numbers belong to inactive results. Active and inactive are the calls of the source. Rule as the data show it: active = growth inhibition above about 70%; inactive = the rest.

Columns and labels:
[1] = NCI Yeast Anticancer Drug Screen. Data for the rad50 strain (AID 155);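 also: 0% = growth of vehicle-only cultures of the same strain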; conditions: S. cerevisiae rad50 strain growth inhibition; at 50.0 µM; stronger effect = higher value
Method in brief: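 Vehicle-treated cultures provide the reference for the growth inhibition reported for compound-exposed, repair-deficient yeast.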

[2] = NCI Yeast Anticancer Drug Screen. Data for the mec2-1 strain (AID 157); conditions: S. cerevisiae mec2-1 strain, at 50.0 µM, stronger effect = higher value
Method in brief: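 Compounds were applied to mec2-1 yeast cells. Their growth was then compared with that of vehicle-treated cultures to give growth inhibition.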

[3] = NCI Yeast Anticancer Drug Screen. Data for the sgs1 mgt1 strain (AID 161);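 also: 0% = growth of cultures given vehicle only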; conditions: S. cerevisiae sgs1 mgt1 strain, at 50.0 µM, stronger effect = higher value
Method in brief: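 This yeast growth screen uses a strain with defined DNA-repair lesions; compound-treated growth is compared with vehicle-treated growth.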

[4] = NCI Yeast Anticancer Drug Screen. Data for the cln2 rad14 strain (AID 165);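 also: 0% = growth equal to vehicle treated cultures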; conditions: S. cerevisiae cln2 rad14 strain, at 50.0 µM, stronger effect = higher value
Method in brief: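 Strain: cln2 rad14 yeast, altered in cell cycle control and DNA damage repair. Read-out: growth inhibition vs vehicle.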

[5] = NCI Yeast Anticancer Drug Screen. Data for the bub3 strain (AID 167); conditions: S. cerevisiae bub3 mutant strain, at 50.0 µM, stronger effect = higher value
Method in brief: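 Mutant yeast screening strain plus compound; vehicle-treated cultures serve as the 0% inhibition reference.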

[6] = NCI Yeast Anticancer Drug Screen. Data for the mlh1 rad18 strain (AID 175); conditions: S. cerevisiae mlh1 rad18 strain growth inhibition; at 50.0 µM; stronger effect = higher value
Method in brief: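 A repair-deficient yeast strain is exposed to test compound, and growth is scored relative to vehicle-treated controls.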

SMILES | growth inhibition [1] | growth inhibition [2] | growth inhibition [3] | growth inhibition [4] | growth inhibition [5] | growth inhibition [6]
O=C(O)c1ccccc1C(=O)CCC(=O)c1ccccc1C(=O)O | -43.5% | -6.75% | 14.3% | -8.95% | -0.05% | 1.25%
COc1ccc(N2C(=O)C(=O)C3(CCCCC3)C2=O)c2ccccc12 | -6.15% | -25.7% | -16% | 10.8% | 1.05% | 0.3%
O=C(O)C1C(C2c3ccc(O)cc3Oc3cc(O)ccc32)C2(Cl)C(Cl)=C(Cl)C1(Cl)C2(Cl)Cl (stereo unspecified) | 95.3% (active) | 94.4% (active) | 96.8% (active) | 69.2% | 81.6% (active) | 95.3% (active)
COC(=O)c1ccc(C)[nH]1 | -12.8% | 10.4% | -22.2% | 26.6% | 6.4% | -1.8%
COC(=O)c1ccc(Cn2ccc(=O)n(Cc3ccc(C(=O)OC)cc3)c2=O)cc1 | 63.2% | 23.8% | 74.6% (active) | 30.6% | 31.3% | 43.1%
Cc1cc2c(cc1C)C(C)(C)c1c(nc(N)[nH]c1=O)N2C | 3.7% | -1.1% | 20.5% | -15.7% | -0.45% | 1.7%
N#CC(C#N)c1c(F)c(F)c(C(F)(F)F)c(F)c1F | 10.4% | -4.6% | 34.9% | -8.95% | -9.9% | -0.65%
CCOC(=O)NC(=O)c1cn(CCCOC(=O)CCCCCCCCCCC(=O)OCCCn2cc(C(=O)NC(=O)OCC)c(=O)[nH]c2=O)c(=O)[nH]c1=O | -28.5% | -24.2% | -12.4% | 18.6% | -0.95% | -18.9%
O=C1C2C3CCC(C3)C2C(=O)C2C3CCC(C3)C12 (stereo unspecified) | -1.6% | -12.7% | -9.95% | -8.45% | 8.75% | 6.65%
NC(=O)CCN(CCC(N)=O)c1ccc2c(c1)C(=O)c1ccccc1-2 | -7.3% | -6.05% | -8% | -22.9% | 15.5% | -14.9%
CCOC(=O)C(C#N)S(C)(=O)=O (stereo unspecified) | 4.55% | -6.55% | 1.9% | -35.3% | -12.1% | -1.6%
O=C1CSC(c2ccco2)N1CCN1C(=O)CSC1c1ccco1 (stereo unspecified) | -19% | -5% | -12.7% | -39.4% | -8.6% | -15.7%
O=C(O)C1C=CCC2C(O)C=CC(=O)C12 (stereo unspecified) | -5.95% | -31.2% | -1.05% | -2.4% | -11% | -5.9%
O=C(O)c1ccncc1S(=O)(=O)O | -20.6% | -36.2% | -24.3% | -8.4% | -23.5% | -9.9%
O/N=C1/C(=C/c2ccc(F)cc2)CCCC1C(NO)c1ccc(F)cc1 (stereo unspecified) | -3.9% | -22.1% | -8.05% | 3.35% | -6% | -17.7%
CCC(=O)CCN(CC)CC | -39.6% | -33.3% | -55.8% | -5% | -35.3% | -40.4%
O=C1OCCC1n1cc(F)c(=O)[nH]c1=O (stereo unspecified) | 3.15% | -5.3% | -3.45% | -39% | -20.2% | -2%
CC(=O)OC/C=C(C)/C=C/C=C(C)/C=C/C1=C(C)CCCC1(C)C | -15.4% | -34% | -20.3% | -2.25% | 12.5% | -55%

SMILES | growth inhibition [1] | growth inhibition [2] | growth inhibition [3] | growth inhibition [4] | growth inhibition [5] | growth inhibition [6]
Cc1cc(NCCN(C(C)C)C(C)C)nc(Nc2nc3ccc(Cl)cc3[nH]2)n1 | -13% | -16.5% | -10.2% | -45.2% | 1.95% | -44.5%
CC(C)=CC1C(C(=O)Oc2c(Cl)c(Cl)c(Cl)c(Cl)c2Cl)C1(C)C (stereo unspecified) | 12.5% | 6.5% | 40.9% | 12.2% | -4.15% | 31.2%
CC(O)CCCCC(O)CCC[C@H](O)[C@H]1CCC([C@H]2CCC([C@@H](O)CCCCCCCCCCCCC3=C[C@H](C)OC3=O)O2)O1 (stereo partly specified) | 40.9% | 29.1% | 71.2% (active) | 85.5% (active) | -16.7% | 81.7% (active)
O=C(O)CC1CCCc2ccccc2C1=O (stereo unspecified) | 34.3% | 46.3% | 18.1% | 25.9% | 48.5% | 17.9%
O=[N+]([O-])c1ccc(-c2ccc(-c3ccccc3)cc2)cc1 | -1.8% | -12.7% | 5.35% | -15.4% | -10.7% | -3.6%
O=C1CN(c2ccc(Cl)cc2)C(=O)CN1/N=C/c1ccc(O)c(O)c1 | -37.1% | -10.8% | 4.4% | -16.9% | -7.65% | -4.95%
O.O.[Cl][Pt+2][Cl].[NH-]CC1(C[NH-])CCCCC1 | 10.4% | 5.7% | 11.8% | 18.5% | 8.75% | -30.1%
Cc1ccc(CO)cc1C | 4.75% | -8.5% | -2.2% | -6.55% | -1.35% | -0.15%
CCN1C(=O)/C(=C/c2cc([N+](=O)[O-])ccc2OCC(=O)O)SC1=S | -1.85% | -11.3% | 3.5% | -42.8% | 2.55% | 1.4%
Cc1c(O)ccc2c(O)c(NC(=O)c3ccc4c(c3)CCC(C)(C)O4)c(=O)oc12 | 4.95% | -22.9% | 7.95% | -95.5% | -21.5% | 21.1%
CCOC(=O)Cc1ccc(OC)c(OC)c1 | 3.45% | -7.05% | 3.9% | -17.1% | -2.8% | 1.4%
CC[N+](C)(CC)c1ccccc1 | -4.35% | -54.3% | -18.6% | 0.3% | -33.5% | 1.1%
CN(C)CCCNCc1c[nH]c(=O)[nH]c1=O | -4.75% | 6.55% | -9.9% | -7.4% | -4.85% | -25.9%
C=CC(C)(C)NC(C(=O)N1CCC[C@H]1c1nc(-c2nc(C(=O)OCC=C(C)C)c(C)o2)c(C)o1)C(C)C (stereo partly specified) | -4.25% | -10.7% | 15.6% | -11.3% | 3.05% | -2.85%
O=C(CCN1CCCCC1)Nc1ccc2sc3ccccc3c(=O)c2n1 | 51.9% | -19.7% | -0.6% | 9.1% | 11.1% | 10.7%
COC(=O)/C(=C\c1ccccc1[N+](=O)[O-])c1ccc2c(c1)OCO2 | 23.6% | -10.1% | 3.2% | -38.5% | 9.6% | 14.4%
CCCCCCCCCCCCCCC(O)CO (stereo unspecified) | -11.3% | -12.7% | -4.45% | -102% | -27.1% | -20.9%
CCCCOB1OC(c2ccccc2)(c2ccccc2)c2ccccc2C(c2ccccc2)(c2ccccc2)O1 | 31.1% | 3.65% | 27.2% | 3.85% | -2.1% | 22.6%
